Source: PubChem
Sa RN4220 lethal = kills Staphylococcus aureus RN4220. inhibition, % (test concentration not listed). 330,000 tested, 0.33% active. S. aureus RN4220 growth, OD600, 16 h; in the data active means inhibition above about 85%;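 further: plate controls were untreated cells for no effect and reference antibiotic for full effect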
PfHsp40 rescue = restores yeast growth despite PfHsp40 toxicity; S. cerevisiae expressing PfHsp40, growth rescue, ATP luminescence; growth rescue, % at 12.5 µM; 340,000 tested, 0.68% active; AID 504582; in the data active means growth rescue above about 28%, passing the limit was not always enough; inconclusive means no clear call, values can overlap the other calls;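 further: yeast W303a lacking pdr1 and pdr3 grown in galactose medium; growth measured after three days at 30 °C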
Sa ugtP lethal = growth inhibition of S. aureus ugtP deletion strain. growth inhibition, % (concentration not given with the values). 330,000 tested, 0.54% active. AID 1259309. S. aureus RN4220 ugtP deletion, OD600 growth, 16 h; in the data active means growth inhibition above about 68%;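 further: plate controls were untreated wells for no effect and antibiotic for full effect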
Mtb hypoxia rep = Mtb hypoxia fluorescent reporter inhibition; M. tuberculosis hypoxia-regulated fluorescent reporter, fluorescence; fluorescence inhibition, % (no concentration beside the values); 300,000 tested, 0.1% active; AID 1159583; in the data active means fluorescence inhibition mostly above about 23%, no sharp cut-off; inactive means mostly below about 17%
SSB-PriA inh = K. pneumoniae PriA-SSBct interaction inhibition | inhibition, % at 33 µM | AlphaScreen SSBct-PriA binding, biotinylated peptide | 430,000 tested, 0.6% active; in the data active means inhibition mostly above about 37%, no sharp cut-off; inactive means mostly below about 20%;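 further: plate controls were negative control peptide for no effect and reference peptide for full effect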
VHR inh abs = DUSP3 (human) phosphatase inhibition. recombinant VHR phosphatase, pNPP absorbance. inhibition, % at 13.3 µM. 290,000 tested, 0.52% active. AID 1654; in the data active means inhibition above about 50%
Target sequence (P51452 whole entry, looked up): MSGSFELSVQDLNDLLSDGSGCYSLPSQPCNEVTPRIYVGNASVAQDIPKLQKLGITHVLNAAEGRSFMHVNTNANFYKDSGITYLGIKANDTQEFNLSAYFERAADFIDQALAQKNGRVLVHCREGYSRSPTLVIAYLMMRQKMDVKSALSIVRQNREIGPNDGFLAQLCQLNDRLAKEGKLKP
* marks the source's active call; other numbers are inactive results; ! = a repeat was not active. Only some compounds are listed: those with a hit (about 1.8% of all), similar ones and a draw of the others.

Screening CCc1cc2c(=O)[nH]c(-c3ccccn3)nc2s1 returned Sa RN4220 lethal 14.4, PfHsp40 rescue inconclusive, Sa ugtP lethal -20.0, Mtb hypoxia rep 8.7, SSB-PriA inh 66.3* and VHR inh abs 7.3.
COc1ccc(Cl)cc1C(=O)N1CCN(CCn2ccnc2)CC1 was read as SSB-PriA inh -4.0.
For COc1ccc(-n2c(Cn3c(=O)sc4ccccc43)nnc2SCC(=O)N2CCCC2)cc1 the results were Sa RN4220 lethal 3.0, PfHsp40 rescue -0.4, Sa ugtP lethal -6.9, SSB-PriA inh -4.3 and VHR inh abs 50.3*.
O=C(CSc1cccc[n+]1[O-])Nc1ccccc1C(F)(F)F was read as Sa RN4220 lethal 3.7, PfHsp40 rescue -1.2, Sa ugtP lethal 8.5, Mtb hypoxia rep 9.1 and SSB-PriA inh -1.5.
For Cc1nc(Nc2ccccc2)sc1C(=O)c1ccccc1 the results were PfHsp40 rescue -0.5, SSB-PriA inh -5.5 and VHR inh abs 9.6.
Screening COc1cc(CN2CCCC(C(=O)Nc3ccccc3Oc3cccnc3)C2)ccc1F (stereo unspecified) returned Sa RN4220 lethal 0.1, PfHsp40 rescue 0.1, Sa ugtP lethal -1.2, Mtb hypoxia rep 6.1, SSB-PriA inh -5.1 and VHR inh abs 12.8.
Screening S=c1[nH]nc(-c2ccccn2)n1/N=C/c1ccccc1 returned PfHsp40 rescue 2.4 and VHR inh abs -3.9.
`Cc1cccc(-n2c(-c3ccco3)n[nH]c2=S)c1` gave Sa RN4220 lethal 4.0, PfHsp40 rescue -1.7, Sa ugtP lethal 2.1, Mtb hypoxia rep 2.4, SSB-PriA inh -14.3 and VHR inh abs 5.0.
For CSc1nc2c(c(-c3ccccc3)c1C#N)CCC2 the results were Sa RN4220 lethal -4.5, PfHsp40 rescue -0.9, Sa ugtP lethal 83.4*, Mtb hypoxia rep 9.1 and SSB-PriA inh -75.3.
CCCCCn1c(SCc2cccc([N+](=O)[O-])c2)nc2cc(C(=O)N3CCOCC3)ccc2c1=O was read as SSB-PriA inh -11.0.
Screening CC[N+]1=C(C)C(C)(C)c2cc(C)ccc21 returned Sa RN4220 lethal 9.1, PfHsp40 rescue -1.3, Sa ugtP lethal 10.1, Mtb hypoxia rep 7.9, SSB-PriA inh 52.3* and VHR inh abs 19.9.
Nc1nc(-c2ccccc2)c(N=Nc2cccc3ccccc23)s1 was read as Sa RN4220 lethal 98.8*, PfHsp40 rescue -0.4, Sa ugtP lethal 97.1*, Mtb hypoxia rep 10.2, SSB-PriA inh 81.8 and VHR inh abs 1.3.
For CC(C)=CCCC1(C)C=Cc2c(c(C)cc3c2[nH]c2cc(O)ccc23)O1 (stereo unspecified) the results were Sa RN4220 lethal 89.9, PfHsp40 rescue inconclusive, Sa ugtP lethal 100.6*, SSB-PriA inh 19.5 and VHR inh abs 18.1.
For COc1ccc(Nc2ccnc3ccccc23)cc1 the results were Sa RN4220 lethal 3.1, PfHsp40 rescue -0.9, Sa ugtP lethal 0.3, SSB-PriA inh -7.1 and VHR inh abs -7.4.
COC(=O)c1ccc(/C=C/c2ccc3cccc(OC(C)=O)c3n2)cc1 was read as Sa RN4220 lethal -2.7, PfHsp40 rescue 140.2*, Sa ugtP lethal -13.1, Mtb hypoxia rep -0.1, SSB-PriA inh -17.9 and VHR inh abs -4.3.
Screening COc1ccc(N(CC(=O)NN=Cc2ccc3c(c2)OCO3)S(=O)(=O)c2ccc(NC(C)=O)cc2)cc1 returned Sa RN4220 lethal 0.7, Sa ugtP lethal 7.2, Mtb hypoxia rep -18.6 and SSB-PriA inh -2.2.
For CCCCN1C(=Cc2ccc3ccccc3[n+]2CC)Sc2ccccc21 the results were SSB-PriA inh 13.7.
COc1ccc(-c2sc3ccc(OC)cc3c2-c2ccc(O)cc2)cc1 was read as Sa RN4220 lethal 76.0, PfHsp40 rescue 0.0, Sa ugtP lethal 100.1*, Mtb hypoxia rep 2.8 and SSB-PriA inh 1.2.
`COc1ccc(/C=C2\SC(=S)N(NS(=O)(=O)c3ccccc3)C2=O)c(OC)c1` gave Sa RN4220 lethal 69.2, PfHsp40 rescue -0.1, Sa ugtP lethal 91.5*, Mtb hypoxia rep 4.6, SSB-PriA inh 2.0 and VHR inh abs -2.4.
`Cc1cc(C)c(Cn2cnc(-c3ccc([N+](=O)[O-])cc3)c2)c(C)c1` gave Sa RN4220 lethal -6.1, PfHsp40 rescue 1.5, Sa ugtP lethal -35.4, Mtb hypoxia rep -5.9, SSB-PriA inh 50.3* and VHR inh abs 34.3.
`COC(CNC(=O)Nc1cccc(C(F)(F)F)c1)c1ccc(C)s1` (stereo unspecified) gave SSB-PriA inh 12.0.
`Cc1[nH]c2ccccc2c1N=Nc1ccc(F)cc1` gave Sa RN4220 lethal 16.2, PfHsp40 rescue 12.5, Sa ugtP lethal 69.1, Mtb hypoxia rep -4.6, SSB-PriA inh 29.7 and VHR inh abs 19.0.
CCOc1ccc(NC(=O)CSc2nnc(-c3cccn(C)c3=O)n2C)cc1 was read as SSB-PriA inh -10.0.
`CC(C)Oc1cc(-n2c(=S)[nH]c3ccccc3c2=O)c(Cl)cc1Cl` gave Sa RN4220 lethal 99.9*, PfHsp40 rescue 19.8, Sa ugtP lethal 101.1*, SSB-PriA inh -0.3 and VHR inh abs 22.8.
OCCOCCn1c(C2CCCN2c2nc(-c3ccc(F)cc3)cs2)nc2cc(C(F)(F)F)ccc21 (stereo unspecified) was read as Sa RN4220 lethal -5.4, PfHsp40 rescue inconclusive, Sa ugtP lethal -4.7, Mtb hypoxia rep -1.3 and SSB-PriA inh 3.3.
Screening CC(=O)OCC1=C(C(=O)O)N2C(=O)C(NC(=O)CCn3nc(C)c(Cl)c3C)C2SC1 (stereo unspecified) returned Sa RN4220 lethal 99.0*, PfHsp40 rescue -0.3, Sa ugtP lethal 98.8*, SSB-PriA inh -6.1 and VHR inh abs -6.2.
`O=S(=O)(c1ccccc1Cl)N1CCC(n2ccnn2)CC1` gave SSB-PriA inh -7.0.
Screening COCCNC(=O)CSc1nc(-c2ccc(OC)c(OC)c2)cc(C(F)(F)F)n1 returned Sa RN4220 lethal 5.1, PfHsp40 rescue -0.1, Sa ugtP lethal -0.4, Mtb hypoxia rep 9.0, SSB-PriA inh 2.3 and VHR inh abs -13.2.
Screening N#Cc1nc(COc2ccccc2)oc1N1CCCCCC1 returned Sa RN4220 lethal 5.8, PfHsp40 rescue -0.2, Sa ugtP lethal 14.7, Mtb hypoxia rep 4.6, SSB-PriA inh 109.2*! and VHR inh abs -6.0.
For O=C(Nc1ccc(S(=O)(=O)N2CCCC2)cc1)c1ccccc1 the results were Sa RN4220 lethal 4.0, PfHsp40 rescue 0.5, Sa ugtP lethal 1.0, Mtb hypoxia rep -4.5 and SSB-PriA inh 1.8.
`COC(=O)C1=C(c2cccc(C#N)c2)CC2CCC1N2C(=O)N1CCCCC1` (stereo unspecified) gave Sa RN4220 lethal 2.6, Sa ugtP lethal -0.8 and Mtb hypoxia rep 3.7.
For Cc1nc2scc(-c3cccs3)c2c(=O)[nH]1 the results were Sa RN4220 lethal 7.0, PfHsp40 rescue -0.8, Sa ugtP lethal 0.4, Mtb hypoxia rep 8.6, SSB-PriA inh 4.1 and VHR inh abs 54.7*.
For Cc1[nH]c2ccccc2c1N=Nc1ccccc1F the results were Sa RN4220 lethal -16.4, PfHsp40 rescue 170.2*, Sa ugtP lethal 14.2, Mtb hypoxia rep 3.6, SSB-PriA inh 61.1 and VHR inh abs 6.7.
Screening O=C(Nc1ccccc1)Nc1cccc(-c2nnco2)c1 returned Sa RN4220 lethal 2.9, PfHsp40 rescue -1.5, Sa ugtP lethal 6.1, Mtb hypoxia rep 13.9, SSB-PriA inh -3.9 and VHR inh abs 53.0*.
For Cc1ccc(S(=O)(=O)N2CCCC(C(=O)N3CCN(c4ccccc4)CC3)C2)cc1 (stereo unspecified) the results were Sa RN4220 lethal 3.0, PfHsp40 rescue 73.6*, Sa ugtP lethal 10.2, Mtb hypoxia rep 3.2, SSB-PriA inh -2.7 and VHR inh abs 24.9.
`Cc1cccc(NC(=O)N2C[C@H]3C[C@H](C2)c2cccc(=O)n2C3)c1` gave SSB-PriA inh -13.8.
Cc1ccc(C2C(S(C)(=O)=O)=C(O)C(=O)N2c2ccccc2)cc1 (stereo unspecified) was read as SSB-PriA inh -6.5.
Screening COc1ccc(S(=O)(=O)NCCn2cncn2)cc1OC returned SSB-PriA inh -5.0.
